Measured values from PubChem BioAssay (EPA / NIEHS).
Values joined by “and” are separate entries in the source; they are usually repeats but may differ in a detail not shown here. Equal values may be shown once. Results filed as inconclusive are left out. Some compounds were tested as several samples or in several runs, with calls that do not always agree. Active and inactive are the calls of the source. Rule for the calls, unless noted: active = hit-call score of the fitted dose curve at least 0.9, where 1 is the maximum; inconclusive = response in the unintended direction; inactive = score below 0.9.

Assays:
[1] = target: Glucocorticoid receptor (Homo sapiens) (UniProt P04150); assay: NVS_NR_hGR: NovaScreen (NVS) Nuclear Receptor Binding Assay for human Glucocorticoid Receptor (GR) (AID 2283363);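 for AC50: activity is loss of specific radioligand binding signal relative to DMSO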
In short: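 Filter scintillation readout of tritiated/iodinated radioligand displaced by test chemical; cell-free extracted protein; 16 h. DMSO = negative control/baseline. Duplicate single-point 25 uM screen, then concentration-response on actives.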

[2] = target: Nuclear receptor subfamily 1 group I member 2 (Homo sapiens) (UniProt O75469); assay: NVS_NR_hPXR: NovaScreen (NVS) Nuclear Receptor Binding Assay for human Pregnane X Receptor (PXR) (AID 2283365);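 note: a drop in FRET signal versus DMSO baseline means the compound binds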
In short: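 Human PXR protein, cell-free; compound added, incubated 2 h, TR-FRET read. Signal decrease vs DMSO = binding. Screened 25 uM duplicate, actives re-run as dilution series.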

[3] = target: guinea pig Sigma Receptor, Non-selective Binding, SIGMAR1 (gene 100135589) (UniProt Q60492); assay: NVS_OR_gSIGMA_NonSelective: NovaScreen (NVS) Nuclear Receptor Binding Assay for guinea pig Sigma Receptor, Non-selective Binding (AID 2283367)
In short: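 Membranes from guinea pig brain incubated with radioligand and test chemical for 1 h, then filtered and scintillation-counted. Duplicate primary testing at 25 uM, with concentration-series follow-up for actives.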

[4] = target: human Dopamine Transporter (DAT), SLC6A3 (gene 6531) (UniProt Q01959); assay: NVS_TR_hDAT: NovaScreen (NVS) Transporter Assay for human Dopamine Transporter (DAT) (AID 2283374);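 note: activity means loss of bound radioligand signal relative to DMSO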
Sequence of human Dopamine Transporter (DAT), SLC6A3 (gene 6531) (Q01959 whole entry, looked up): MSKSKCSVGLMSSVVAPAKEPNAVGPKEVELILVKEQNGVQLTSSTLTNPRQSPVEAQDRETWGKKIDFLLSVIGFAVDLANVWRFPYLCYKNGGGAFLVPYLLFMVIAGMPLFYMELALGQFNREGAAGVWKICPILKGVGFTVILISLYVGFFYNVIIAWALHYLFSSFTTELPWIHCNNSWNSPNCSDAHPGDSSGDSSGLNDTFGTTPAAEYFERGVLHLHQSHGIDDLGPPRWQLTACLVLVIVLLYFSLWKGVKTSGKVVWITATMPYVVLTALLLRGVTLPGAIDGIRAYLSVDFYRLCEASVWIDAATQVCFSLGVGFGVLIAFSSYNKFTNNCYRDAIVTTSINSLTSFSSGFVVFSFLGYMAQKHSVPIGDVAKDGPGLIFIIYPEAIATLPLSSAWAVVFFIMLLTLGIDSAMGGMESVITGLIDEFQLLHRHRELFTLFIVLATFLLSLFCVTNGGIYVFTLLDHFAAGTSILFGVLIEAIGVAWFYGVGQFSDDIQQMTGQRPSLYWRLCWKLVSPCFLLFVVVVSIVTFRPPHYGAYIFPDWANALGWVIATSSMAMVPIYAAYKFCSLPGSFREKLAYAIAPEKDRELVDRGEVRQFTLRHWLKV
In short: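 hDAT membranes + tritiated/iodinated radioligand, competitive displacement; 1 h; filter scintillation readout. Single conc 25 uM (duplicate), then conc-response for actives. DMSO = negative control.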

[5] = target: mouse Estrogen Receptor alpha (Era), Esr1 (gene 13982) (UniProt P19785); assay: NVS_NR_mERa: NovaScreen (NVS) Nuclear Receptor Binding Assay for mouse Estrogen Receptor alpha (Era) (AID 2283378);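 note: hit means loss of bound radioligand signal relative to DMSO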
In short: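 Extracted mouse Era incubated with tritiated or iodinated radioligand plus test chemical, 18 h. Bound fraction separated on filters, counted by scintillation. DMSO = negative control/baseline; duplicate single-point at 25 uM, then concentration-response follow-up.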

[6] = target: Estrogen receptor (Homo sapiens) (UniProt P03372); assay: OT_ERa_GFPERaERE_0480: Odyssey Thera (OT) 8-hour HeLa Transcription Induction Assay for Estrogen Receptor (AID 2283381; active = hit-call score of the fitted dose curve at least 0.9, where 1 is the maximum; inactive = score below 0.9)
Sequence of Estrogen receptor (Homo sapiens) (P03372 whole entry, looked up): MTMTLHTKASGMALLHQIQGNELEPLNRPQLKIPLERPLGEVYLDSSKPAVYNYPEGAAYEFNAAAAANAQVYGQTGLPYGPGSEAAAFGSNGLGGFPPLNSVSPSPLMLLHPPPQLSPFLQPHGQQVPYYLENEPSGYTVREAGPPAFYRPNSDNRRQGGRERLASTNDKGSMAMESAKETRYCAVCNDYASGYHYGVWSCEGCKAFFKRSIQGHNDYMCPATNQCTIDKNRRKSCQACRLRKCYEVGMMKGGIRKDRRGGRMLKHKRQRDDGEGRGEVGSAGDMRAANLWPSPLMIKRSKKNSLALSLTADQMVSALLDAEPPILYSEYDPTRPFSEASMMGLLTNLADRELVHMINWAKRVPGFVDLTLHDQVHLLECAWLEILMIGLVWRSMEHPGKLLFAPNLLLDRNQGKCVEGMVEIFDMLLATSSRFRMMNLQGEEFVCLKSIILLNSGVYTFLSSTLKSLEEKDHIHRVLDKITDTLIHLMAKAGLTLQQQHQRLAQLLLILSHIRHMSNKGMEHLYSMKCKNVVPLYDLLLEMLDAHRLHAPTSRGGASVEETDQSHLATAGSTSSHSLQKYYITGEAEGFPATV
In short: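 Fluorescence microscopy with high-content image analysis measures ERE-driven GFP induction in HeLa cells at 8 h post-dose. Increases fitted against DMSO baseline.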

[7] = target: Estrogen receptor (Homo sapiens) (UniProt P03372); assay: OT_ERa_GFPERaERE_0120: Odyssey Thera (OT) 2-hour HeLa Transcription Induction Assay for Estrogen Receptor (AID 2283382)
In short: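 Fluorescence-microscopy images of the GFP-ERα/ERE reporter, scored by high-content image algorithms, give the readout. HeLa exposure lasted 2 h, and only signal increase over DMSO was fitted.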

[8] = target: Bile acid receptor (Homo sapiens) (UniProt Q96RI1); assay: OT_FXR_FXRSRC1_0480: Odyssey Thera (OT) 8-hour HEK293T Protein-Complementation Assay for Farnesoid X receptor/SRC-1 Co-activator (AID 2283383)
Sequence of Bile acid receptor (Homo sapiens) (Q96RI1 whole entry, looked up, the tested form may be a part): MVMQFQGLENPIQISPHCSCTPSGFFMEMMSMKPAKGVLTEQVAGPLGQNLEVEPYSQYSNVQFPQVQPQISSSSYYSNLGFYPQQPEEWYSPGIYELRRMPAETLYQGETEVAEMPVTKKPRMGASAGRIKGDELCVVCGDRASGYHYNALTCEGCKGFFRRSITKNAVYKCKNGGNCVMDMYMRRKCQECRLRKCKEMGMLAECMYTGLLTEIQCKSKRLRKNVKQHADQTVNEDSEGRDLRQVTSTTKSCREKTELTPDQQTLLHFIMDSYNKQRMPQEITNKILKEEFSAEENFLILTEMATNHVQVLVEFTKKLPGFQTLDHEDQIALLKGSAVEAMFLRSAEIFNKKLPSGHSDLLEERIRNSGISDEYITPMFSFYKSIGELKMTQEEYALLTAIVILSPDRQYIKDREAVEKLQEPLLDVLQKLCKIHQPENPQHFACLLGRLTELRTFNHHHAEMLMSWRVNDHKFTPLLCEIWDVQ
In short: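 Binding of FXR to coactivator SRC-1 was read as fluorescence from a reconstituted split reporter in HEK293T cells, 8 h after chemical addition. Only increases in signal versus DMSO were fit.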

[9] = target: Bile acid receptor (Homo sapiens) (UniProt Q96RI1); assay: OT_FXR_FXRSRC1_1440: Odyssey Thera (OT) 24-hour HEK293T Protein-Complementation Assay for Farnesoid X receptor/SRC-1 Co-activator (AID 2283384)
In short: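 Protein-fragment complementation: FXR and SRC-1 fused to reporter fragments that reassemble on interaction, read by fluorescence intensity. Human HEK293T cells measured 24 h post-dose; positive-direction fit versus DMSO.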

[10] = target: Retinoic acid receptor RXR-alpha (Homo sapiens) (UniProt P19793); assay: OT_NURR1_NURR1RXRa_0480: Odyssey Thera (OT) 8-hour HEK293T Protein Complementation Assay for Nurr1/retinoid X receptor (RXR) (AID 2283385)
Sequence of Retinoic acid receptor RXR-alpha (Homo sapiens) (P19793 whole entry, looked up, the tested form may be a part): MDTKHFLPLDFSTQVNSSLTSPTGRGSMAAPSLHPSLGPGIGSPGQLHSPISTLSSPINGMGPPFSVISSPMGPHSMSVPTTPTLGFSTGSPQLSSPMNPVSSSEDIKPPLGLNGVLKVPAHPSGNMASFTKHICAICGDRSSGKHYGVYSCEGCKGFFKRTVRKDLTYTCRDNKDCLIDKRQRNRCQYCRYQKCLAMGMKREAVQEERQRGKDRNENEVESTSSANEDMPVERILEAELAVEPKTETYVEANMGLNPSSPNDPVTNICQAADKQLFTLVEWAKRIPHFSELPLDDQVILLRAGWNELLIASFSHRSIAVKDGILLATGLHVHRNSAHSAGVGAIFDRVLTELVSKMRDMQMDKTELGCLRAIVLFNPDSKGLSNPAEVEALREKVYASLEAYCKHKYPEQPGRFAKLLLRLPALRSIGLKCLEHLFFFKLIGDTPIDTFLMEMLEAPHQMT
In short: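 Interaction of Nurr1 with RXRα read as reconstituted reporter fluorescence in a HEK293T fragment-complementation system, 8 h post-treatment; increase over DMSO baseline analysed.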

[11] = target: Peroxisome proliferator-activated receptor gamma (Homo sapiens) (UniProt P37231); assay: NVS_NR_hPPARg: NovaScreen (NVS) Nuclear Receptor Binding Assay for human Peroxisome Proliferator-activated Receptor gamma (PPARg) (AID 2283370)
Sequence of Peroxisome proliferator-activated receptor gamma (Homo sapiens) (P37231 whole entry, looked up): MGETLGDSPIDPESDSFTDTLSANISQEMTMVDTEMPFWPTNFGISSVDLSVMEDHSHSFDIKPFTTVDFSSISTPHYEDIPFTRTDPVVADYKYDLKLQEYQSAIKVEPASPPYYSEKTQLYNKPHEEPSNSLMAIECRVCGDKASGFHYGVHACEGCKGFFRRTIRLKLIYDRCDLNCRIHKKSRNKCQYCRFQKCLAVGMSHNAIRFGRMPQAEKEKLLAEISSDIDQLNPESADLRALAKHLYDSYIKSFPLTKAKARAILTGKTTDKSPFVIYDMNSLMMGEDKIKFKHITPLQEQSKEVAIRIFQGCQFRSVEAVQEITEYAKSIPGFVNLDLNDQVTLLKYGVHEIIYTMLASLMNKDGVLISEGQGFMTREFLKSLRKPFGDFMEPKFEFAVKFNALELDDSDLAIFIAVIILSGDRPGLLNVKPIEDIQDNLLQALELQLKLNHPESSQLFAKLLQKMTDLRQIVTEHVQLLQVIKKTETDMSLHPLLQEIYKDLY
In short: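 Chemicals were tested first in duplicate at 25 uM, then in concentration series if active. Binding to cell-free PPARg protein was measured by fluorescence polarization after 2 h, with loss of signal scored against DMSO.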

[12] = target: human Norepinephrine Transporter (NET), SLC6A2 (gene 6530) (UniProt P23975); assay: NVS_TR_hNET: NovaScreen (NVS) Transporter Assay for human Norepinephrine Transporter (NET) (AID 2283377);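 note: cell-free membrane protein extracted from CHO cells expressing human NET; displacement of radioligand from human NET seen as loss of scintillation signal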
In short: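 CHO cell extracts expressing the transporter; tritiated or iodinated tracer displaced competitively; filtration plus scintillation readout at 1 h. Single-point duplicates at 25 uM, concentration series for follow-up; activity = signal drop relative to DMSO.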

[13] = target: Estrogen receptor beta (Homo sapiens) (UniProt Q92731); assay: OT_ER_ERbERb_1440: Odyssey Thera (OT) 24-hour HEK293T Protein-Complementation Assay for Estrogen Receptor-beta/-beta Homodimer (AID 2283380);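 note: scored as signal increase over DMSO baseline for both agonists and antagonists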
Sequence of Estrogen receptor beta (Homo sapiens) (Q92731 whole entry, looked up, the tested form may be a part): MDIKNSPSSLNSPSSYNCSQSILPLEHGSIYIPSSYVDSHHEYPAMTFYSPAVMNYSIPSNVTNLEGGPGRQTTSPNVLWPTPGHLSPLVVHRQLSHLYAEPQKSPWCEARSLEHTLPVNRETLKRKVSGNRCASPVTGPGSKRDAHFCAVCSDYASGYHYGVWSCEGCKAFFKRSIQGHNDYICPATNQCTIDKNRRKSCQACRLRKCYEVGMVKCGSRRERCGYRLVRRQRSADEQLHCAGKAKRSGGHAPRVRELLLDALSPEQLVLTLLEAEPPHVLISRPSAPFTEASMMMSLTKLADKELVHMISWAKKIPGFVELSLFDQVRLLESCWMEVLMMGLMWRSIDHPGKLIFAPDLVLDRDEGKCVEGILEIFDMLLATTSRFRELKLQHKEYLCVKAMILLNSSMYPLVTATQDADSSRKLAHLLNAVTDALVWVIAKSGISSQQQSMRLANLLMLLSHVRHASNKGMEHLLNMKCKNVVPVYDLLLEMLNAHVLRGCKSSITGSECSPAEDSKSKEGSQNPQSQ
In short: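 HEK293T cells stably expressing ER beta LBD (aa 310-547) homodimer fragment-complementation reporter, dosed 24 h. Cells formaldehyde-fixed, Draq5-stained; gain in nuclear (agonist) or nuclear plus cytoplasmic (antagonist) fluorescence versus DMSO read by laser scanning cytometry.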

[14] = target: rat Androgen Receptor (AR), Ar (gene 24208) (UniProt P15207); assay: NVS_NR_rAR: NovaScreen (NVS) Nuclear Receptor Binding Assay for rat Androgen Receptor (AR) (AID 2283366)
Sequence of rat Androgen Receptor (AR), Ar (gene 24208) (P15207 whole entry, looked up): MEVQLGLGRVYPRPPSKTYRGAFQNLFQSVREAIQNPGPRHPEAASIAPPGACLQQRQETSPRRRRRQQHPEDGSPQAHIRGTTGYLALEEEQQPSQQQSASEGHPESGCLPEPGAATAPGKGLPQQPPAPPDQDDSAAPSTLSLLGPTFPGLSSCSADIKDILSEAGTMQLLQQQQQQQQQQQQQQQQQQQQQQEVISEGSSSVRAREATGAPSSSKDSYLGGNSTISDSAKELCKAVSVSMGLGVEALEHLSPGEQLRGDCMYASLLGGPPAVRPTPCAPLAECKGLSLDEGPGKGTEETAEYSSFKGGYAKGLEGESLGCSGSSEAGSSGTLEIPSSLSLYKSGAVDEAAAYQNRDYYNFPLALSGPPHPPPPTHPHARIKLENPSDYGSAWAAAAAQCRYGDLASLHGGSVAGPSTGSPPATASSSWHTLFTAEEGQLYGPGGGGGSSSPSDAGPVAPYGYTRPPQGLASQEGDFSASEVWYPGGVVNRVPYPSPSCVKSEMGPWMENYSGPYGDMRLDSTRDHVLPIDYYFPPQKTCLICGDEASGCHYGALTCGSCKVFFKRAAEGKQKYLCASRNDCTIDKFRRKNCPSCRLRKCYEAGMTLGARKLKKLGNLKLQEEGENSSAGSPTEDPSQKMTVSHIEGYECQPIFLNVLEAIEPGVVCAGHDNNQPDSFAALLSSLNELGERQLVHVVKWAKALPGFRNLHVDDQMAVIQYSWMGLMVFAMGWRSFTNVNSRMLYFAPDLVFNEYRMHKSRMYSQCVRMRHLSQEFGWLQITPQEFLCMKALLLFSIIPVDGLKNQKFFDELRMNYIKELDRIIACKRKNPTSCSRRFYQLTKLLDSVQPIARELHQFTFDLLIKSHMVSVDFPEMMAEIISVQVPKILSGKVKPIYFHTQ
In short: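 Actives from a duplicate single-concentration (25 uM) primary run went on to concentration series. Displacement of radioligand was counted by filtration and scintillation, 18 h post-dose, using prostate extracts from testosterone-pretreated rats, with DMSO as baseline.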

[15] = target: Agonist Androgen Response Element (ARE), AR (gene 367) (UniProt P10275); assay: OT_AR_ARELUC_AG_1440: Odyssey Thera (OT) 24-hour CHO-K1 Luciferase Assay for Agonist Androgen Response Element (ARE) (AID 2283379)
Sequence of Agonist Androgen Response Element (ARE), AR (gene 367) (P10275 whole entry, looked up): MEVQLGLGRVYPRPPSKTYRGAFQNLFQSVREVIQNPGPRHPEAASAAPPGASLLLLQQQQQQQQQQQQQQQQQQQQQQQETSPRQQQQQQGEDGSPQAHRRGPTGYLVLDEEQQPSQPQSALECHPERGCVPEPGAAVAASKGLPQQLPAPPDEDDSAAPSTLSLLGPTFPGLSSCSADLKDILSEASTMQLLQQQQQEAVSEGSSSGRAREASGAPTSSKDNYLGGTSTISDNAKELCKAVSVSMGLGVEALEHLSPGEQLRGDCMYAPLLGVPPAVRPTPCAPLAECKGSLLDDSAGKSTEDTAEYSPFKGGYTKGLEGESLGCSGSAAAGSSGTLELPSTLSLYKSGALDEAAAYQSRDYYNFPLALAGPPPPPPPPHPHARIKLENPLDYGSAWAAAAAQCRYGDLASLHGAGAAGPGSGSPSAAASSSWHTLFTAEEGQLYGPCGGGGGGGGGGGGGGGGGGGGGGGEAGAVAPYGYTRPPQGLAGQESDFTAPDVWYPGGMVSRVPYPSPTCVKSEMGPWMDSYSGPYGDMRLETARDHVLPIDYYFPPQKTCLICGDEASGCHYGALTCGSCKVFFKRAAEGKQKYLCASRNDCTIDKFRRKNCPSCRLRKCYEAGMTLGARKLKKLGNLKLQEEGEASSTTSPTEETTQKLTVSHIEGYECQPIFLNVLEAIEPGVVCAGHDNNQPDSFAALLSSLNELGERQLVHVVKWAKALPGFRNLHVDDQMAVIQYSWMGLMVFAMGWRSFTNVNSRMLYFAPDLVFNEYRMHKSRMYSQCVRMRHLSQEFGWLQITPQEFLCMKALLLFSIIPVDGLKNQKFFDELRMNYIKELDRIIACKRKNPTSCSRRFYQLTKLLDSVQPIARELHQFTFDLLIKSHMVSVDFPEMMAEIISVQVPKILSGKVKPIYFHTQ
In short: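 Gain-of-signal reporter endpoint: cells (CHO-K1, hamster) are treated 24 h, luciferin/ATP reagent added, and luminescence compared with DMSO baseline.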

[16] = target: rat Serotonin Transporter (SERT), Slc6a4 (gene 25553) (UniProt P31652); assay: NVS_TR_rSERT: NovaScreen (NVS) Transporter Assay for rat Serotonin Transporter (SERT) (AID 2283375)
In short: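 Filtration-based radiodetection quantified loss of specific radioligand binding in rat forebrain membranes after 1 hour of chemical exposure, relative to DMSO. Chemicals were first tested in duplicate at 25 uM.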

[17] = target: human Serotonin Transporter (SERT), SLC6A4 (gene 6532) (UniProt P31645); assay: NVS_TR_hSERT: NovaScreen (NVS) Transporter Assay for human Serotonin Transporter (SERT) (AID 2283372)
In short: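 Human platelet membrane preparation; displacement of radioligand from serotonin transporter measured after 1 h by filtration and scintillation counting. Single 25 uM duplicate screen, then concentration series for actives, with DMSO as negative baseline.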

[18] = target: Norway rat Vesicular Monoamine Transporter (VMAT2), neurotransmitter transporter, Slc18a2 (gene 25549) (UniProt Q01827); assay: NVS_TR_rVMAT2: NovaScreen (NVS) Transporter Assay for Norway rat Vesicular Monoamine Transporter (VMAT2), neurotransmitter transporter (AID 2283376);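 note: actives lower the bound radioligand signal below the DMSO level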
In short: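 Filter-based scintillation counting of radioligand bound to rat forebrain-derived VMAT2 protein, cell-free, 1 h post-dose. Signal loss relative to DMSO control scored; single-concentration duplicate screen (25 uM) followed by concentration-response testing of actives.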

Measured: AC50

C[C@]12CCC(=O)C=C1CC[C@@H]1[C@@H]2CC[C@@]2(C)[C@H]1CC[C@]2(C)O
active: [1] 401 nM and 201 nM and 306 nM | [2] 9 µM and 8.26 µM | [3] 7.29 µM | [8] 16.1 µM and 16.7 µM and 11.7 µM | [9] 23.5 µM and 27.9 µM and 33.2 µM
inactive: [2] | [4] | [5] | [6] | [7] | [8] | [9] | [10]

COS(=O)(=O)OC
inactive: [3] | [6] | [7] | [10]

CC(C)(c1ccccc1)c1ccc(O)cc1
active: [1] 5.28 µM and 6.67 µM and 16.2 µM | [2] 12.7 µM and 25 µM | [11] 25 µM | [4] 5.98 µM | [12] 15.5 µM | [5] 2.98 µM and 11 µM | [13] 2 µM and 11.9 µM and 2.17 µM | [6] 770 nM and 897 nM and 861 nM | [7] 633 nM and 791 nM and 967 nM
inactive: [2] | [11] | [5]

Clc1ccc(C(c2ccccc2Cl)C(Cl)(Cl)Cl)cc1 (stereo not drawn)
active: [5] 51.7 nM | [13] 2.14 µM and 2.1 µM and 2.35 µM | [10] 54.9 µM and 58.4 µM and 63.9 µM
inactive: [2] | [5]

CCC(C)c1cc([N+](=O)[O-])cc([N+](=O)[O-])c1O (stereo not drawn)
inactive: [11] | [13] | [6] | [7] | [9] | [10]

CCCCCCCCOC(=O)c1ccccc1C(=O)OCCCCCCCC
inactive: [11] | [5] | [13] | [6] | [7] | [8] | [9] | [10]

CCC(=O)O[C@H]1CC[C@H]2[C@@H]3CCC4=CC(=O)CC[C@]4(C)[C@H]3CC[C@]12C
inactive: [2] | [3] | [11] | [5] | [13] | [6] | [7] | [10]
active: [1] 2.45 µM and 896 nM and 841 nM | [14] 1.53 µM [middle of 4 runs] | [15] 3.34 nM and 0.907 nM and 1.93 nM | [13] 12.7 µM and 3.36 µM and 12.8 µM | [6] 12.3 µM | [10] 42.7 µM and 57.9 µM

Oc1c(Cl)c(Cl)c(Cl)c(Cl)c1Cl
inactive: [1] | [11] | [5] | [6] | [7] | [10]

CCC(C)(CC)c1cc(NC(=O)c2c(OC)cccc2OC)on1
inactive: [13] | [10]

O=C(N[C@H]1CN2CCC1CC2)c1cc2ccoc2cn1
inactive: [13] | [6] | [7] | [10]
active: [16] 12.1 µM | [15] 71.8 µM

Cc1ccccc1CO[C@@H]1C[C@@]2(C(C)C)CC[C@]1(C)O2
active: [17] 4.86 µM | [4] 11.2 µM | [16] 6.62 µM | [10] 81.2 µM
inactive: [15]

ClC1=C(Cl)[C@]2(Cl)[C@@H]3[C@@H](Cl)[C@H]4O[C@H]4[C@@H]3C1(Cl)C2(Cl)Cl
inactive: [6] | [7] | [10]
active: [13] 14.4 µM | [10] 79.6 µM

ClC1=C(Cl)[C@]2(Cl)[C@@H]3[C@H]4C[C@H]([C@@H]5O[C@H]45)[C@@H]3[C@@]1(Cl)C2(Cl)Cl
inactive: [5] | [6] | [10]

ClC(Cl)=C(c1ccc(Cl)cc1)c1ccc(Cl)cc1
active: [7] 11.8 µM | [8] 85 µM and 83.5 µM and 85.1 µM | [9] 93 µM and 84.9 µM and 88.2 µM | [10] 78.3 µM [middle of 4 runs]
inactive: [4] | [18] | [5] | [6] | [7]

C1CC2OC2CC1C1CO1 (stereo not drawn)
inactive: [13] | [6] | [7] | [8] | [9] | [10]

CCNc1nc(NC(C)C)nc(SC)n1
inactive: [15] | [13]

Cc1cccc([N+](=O)[O-])c1
inactive: [6] | [7]
